Test results: PubChem BioAssay (EPA / NIEHS)
Inconclusive results are not listed. The source made the active and inactive calls. The calls were made as follows, unless noted: active = hit-call score of the fitted dose curve at least 0.9, where 1 is the maximum; inconclusive = response in the unintended direction; inactive = score below 0.9.

What was measured:
[1] = Tanguay_ZF_120hpf_PFIN_legacy: (Legacy) Oregon State University Tanguay Lab 120 Hour Post-fertilization zebrafish Assay for Pectoral Fin Malformation (AID 2283648);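 also: each larva judged yes or no for fin defect by brightfield with dead larvae skipped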
In short: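 5D WT zebrafish; pronase dechorionation 4 hpf; 1 embryo/well at 6 hpf; static exposure to 120 hpf, 28C, sealed, foil-covered; final DMSO 0.64% v/v; 5 uM trimethyltin chloride positive control; fin defect scored yes/no.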

[2] = Tanguay_ZF_120hpf_CFIN_legacy: (Legacy) Oregon State University Tanguay Lab 120 Hour Post-fertilization zebrafish Assay for Caudal Fin Malformation (AID 2283649)
In short: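 Single dechorionated 5D wild-type embryos are dosed at 6 hpf (final DMSO 0.64%) and held statically at 28C. Caudal fin malformation is recorded as present or absent at 120 hpf under brightfield, excluding dead embryos.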

[3] = Tanguay_ZF_120hpf_PIG_legacy: (Legacy) Oregon State University Tanguay Lab 120 Hour Post-fertilization zebrafish Assay for Pigmentation Malformation (AID 2283650)
In short: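 Pronase dechorionation at 4 hpf; embryos plated at 6 hpf, one per well; static exposure, sealed and foil-covered, 28C, to 120 hpf; pigmentation read by brightfield, binary; DMSO 0.64% baseline, 5uM trimethyltin chloride positive control.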

[4] = Tanguay_ZF_120hpf_CIRC_legacy: (Legacy) Oregon State University Tanguay Lab 120 Hour Post-fertilization zebrafish Assay for Circulatory Malformation (AID 2283651)
In short: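 Read-out: presence or absence of circulatory malformation at 120 hpf, scored by brightfield microscopy, fitted in the gain-of-signal direction against DMSO baseline. Wild-type 5D larvae were exposed from 6 hpf after enzymatic chorion removal.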

[5] = Tanguay_ZF_120hpf_SWIM_legacy: (Legacy) Oregon State University Tanguay Lab 120 Hour Post-fertilization zebrafish Assay for Swim Bladder Malformation (AID 2283654);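 also: swim bladder malformation in each larva scored yes or no under brightfield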
In short: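 Embryos lacking chorions were exposed individually and statically to test chemical from 6 to 120 hpf at 28C, with 0.64% DMSO as vehicle. At 120 hpf, swim bladder malformation was recorded as present or absent by brightfield microscopy.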

[6] = Tanguay_ZF_120hpf_NC_legacy: (Legacy) Oregon State University Tanguay Lab 120 Hour Post-fertilization zebrafish Assay for Notochord and Tail Malformation (AID 2283656)
In short: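 Dechorionated Tropical 5D wild-type zebrafish embryos, one per well from 6 hpf, statically exposed to 120 hpf at 28C in 0.64% DMSO final. Notochord distortion scored present/absent by brightfield; dead embryos excluded.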

[7] = Tanguay_ZF_120hpf_TR_legacy: (Legacy) Oregon State University Tanguay Lab 120 Hour Post-fertilization zebrafish Assay for Touch Response (AID 2283667)
In short: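 5D WT embryos; static exposure to 120 hpf, 28C, sealed/dark; DMSO 0.64% v/v final. TR scored present/absent; dead embryos excluded. Pos ctrl 5uM trimethyltin chloride.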

[8] = STM_H9_OrnithineISnorm_perc: Stemina devTOX quickPredict H9 human embryonic stem cell (hESC)-based Assay for Ornithine (ORN) Metabolite Biomarker, Normalized (AID 2283712; active = hit-call score of the fitted dose curve at least 0.9, where 1 is the maximum; inactive = score below 0.9;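 also: ornithine released into spent medium during last day measured by mass spectrometry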)
In short: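 H9 human embryonic stem cells kept pluripotent receive test chemical over 72 h, refreshed daily by media exchange. Media from the closing 24 h is deproteinized and analysed by UPLC-HRMS on an amide column; ornithine signal is scaled to labelled standard and vehicle.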

[9] = STM_H9_CystineISnorm_perc: Stemina devTOX quickPredict H9 human embryonic stem cell (hESC)-based Assay for Cystine (CYSS) Metabolite Biomarker, Normalized (AID 2283713; active = hit-call score of the fitted dose curve at least 0.9, where 1 is the maximum; inactive = score below 0.9)
In short: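 H9 hESC, pluripotent; compound 72h, re-dosed q24h with medium change. Last-24h medium → 40% acetonitrile deproteinization → UPLC-HRMS. CYSS area / C13-CYSS standard, then % of 0.1% DMSO median.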

[10] = CEETOX_H295R_MTT_cell_viability: Viability Assessment in the CeeTox HT-H295R MTT Assay (AID 2283718; active = hit-call score of the fitted dose curve at least 0.9, where 1 is the maximum; inactive = score below 0.9;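 as to AC50: curve fitted both ways so AC50 may mark viability loss or gain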)
In short: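 MTT reduction (0.5 mg/ml, 4 h at 37 C; absorbance at 570 and 650 nm) gave viability as background-corrected percent change versus controls. H295R cells had 48 h forskolin (10 uM) prestimulation, then 48 h chemical exposure at 0.1% DMSO.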

[11] = Tanguay_ZF_120hpf_ActivityScore_legacy: (Legacy) Oregon State University Tanguay Lab 120 Hour Post-fertilization zebrafish Assay Score for Activity (AID 2283742)
In short: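 Embryos are staged, enzymatically dechorionated at 4 hpf, placed individually at 6 hpf, then held in test chemical (0.64% DMSO) at 28C until 120 hpf. Mortality and malformations are scored by brightfield, with non-mortality endpoints skipped for dead embryos.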

[12] = CCTE_Padilla_ZF_144hpf_TERATOSCORE: (Legacy) CCTE's 144 Hour Post-fertilization zebrafish Assay Teratoscore, Padilla Lab (AID 2283679; active = hit-call score of the fitted dose curve at least 0.9, where 1 is the maximum; inactive = score below 0.9;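 as to AC50: zebrafish embryos with chorions exposed by immersion from 6-8 hpf to 5 dpf with daily renewal; teratogenicity score from eye scoring of death hatching and malformations at 144 hpf; higher score means more developmental defects relative to DMSO baseline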)
In short: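 Larvae scored by eye at 144 hpf for death, hatching and malformations after a day in clean Hanks'. Before that, daily-renewed exposure at 80 uM (0.4% DMSO, 26C) from roughly 6-8 hpf through 5 dpf, 4 embryos per chemical.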

[13] = Tanguay_ZF_120hpf_TRUN_legacy: (Legacy) Oregon State University Tanguay Lab 120 Hour Post-fertilization zebrafish Assay for Truncated Body (AID 2283655)
In short: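 Single dechorionated zebrafish embryos received test chemical from 6 hpf in 0.64% DMSO, kept at 28C. At 120 hpf, brightfield inspection noted any truncated body.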

[14] = system: Thyroperoxidase (TPO), gene 54314; assay: CCTE_Simmons_AUR_rTPO: CCTE's Amplex UltraRed Assay for Thyroperoxidase (TPO) Inhibition, Simmons Lab (AID 2283662);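 as to AC50: potency for loss of signal meaning inhibition of peroxidase activity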
In short: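 Rat thyroid microsomes (5 ug protein) were incubated with test compound (8 concentrations, 5 nM–87.5 uM final, 0.5% DMSO), 25 uM Amplex UltraRed and 300 uM H2O2 in 200 mM phosphate buffer for 30 min at 37C in the dark; fluorescence read at 544/590 nm.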

[15] = STM_H9_OrnCyssISnorm_ratio: Stemina devTOX quickPredict H9 human embryonic stem cell (hESC)-based Assay for Ornithine (ORN):Cystine (CYSS) Ratio (AID 2283714)
In short: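 Steps: H9 hESCs in pluripotent state dosed 72h, medium plus compound renewed every 24h; conditioned medium from the final 24h deproteinized in 40% acetonitrile; ORN and CYSS quantified by UPLC-HRMS with C13 spike-ins; ratio relative to vehicle.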

Compound: NC(=Nc1ccccc1)Nc1ccccc1
- outcome [1]: inactive
- outcome [2]: inactive
- outcome [3]: inactive
- outcome [4]: inactive
- outcome [5]: inactive
- outcome [6]: inactive
- outcome [7]: inactive
- outcome [8]: inactive
- outcome [9]: inactive
- outcome [10]: inactive
- AC50 [11]: 0.00546 µM (active)

Compound: CC(=O)OC1CC(C)OC(C)O1 (configuration not stated)
- outcome [1]: inactive
- outcome [2]: inactive
- outcome [3]: inactive
- outcome [4]: inactive
- outcome [5]: inactive
- outcome [6]: inactive
- outcome [7]: inactive
- outcome [11]: inactive

Compound: O=C(Oc1ccccc1)c1cccc(C(=O)Oc2ccccc2)c1
- outcome [1]: inactive
- outcome [2]: inactive
- outcome [3]: inactive
- outcome [4]: inactive
- outcome [5]: inactive
- outcome [6]: inactive
- outcome [7]: inactive
- AC50 [12]: 9.15 µM (active)
- outcome [8]: inactive
- outcome [9]: inactive
- outcome [10]: inactive
- outcome [11]: inactive

Compound: CCCCc1nc2cccnc2n1Cc1ccc(-c2ccccc2-c2nnn[nH]2)cc1
- outcome [1]: inactive
- outcome [2]: inactive
- outcome [3]: inactive
- outcome [4]: inactive
- outcome [5]: inactive
- outcome [13]: inactive
- outcome [12]: inactive
- outcome [10]: inactive
- outcome [11]: inactive

Compound: CCOCCOCCO
- outcome [1]: inactive
- outcome [2]: inactive
- outcome [3]: inactive
- outcome [4]: inactive
- outcome [5]: inactive
- outcome [6]: inactive
- outcome [7]: inactive
- outcome [11]: inactive

Compound: O=C(NS(=O)(=O)/C=C/c1cccs1)c1ccc(F)cc1Br
- outcome [1]: inactive
- outcome [2]: inactive
- outcome [3]: inactive
- outcome [5]: inactive
- outcome [13]: inactive
- outcome [6]: inactive
- outcome [7]: inactive
- outcome [12]: inactive
- outcome [11]: inactive

Compound: CSc1ccc(Oc2ccc(S(N)(=O)=O)cc2CN(C)C)cc1C
- outcome [1]: inactive
- outcome [2]: inactive
- outcome [4]: inactive
- outcome [5]: inactive
- outcome [13]: inactive
- AC50 [7]: 50.9 µM (active)
- AC50 [11]: 22.8 µM (active)

Compound: O=C1OC(c2ccc(O)cc2)(c2ccc(O)cc2)c2ccccc21
- outcome [1]: inactive
- outcome [2]: inactive
- outcome [3]: inactive
- outcome [4]: inactive
- outcome [5]: inactive
- outcome [6]: inactive
- AC50 [14]: 2.99 µM (active)
- outcome [7]: inactive
- outcome [8]: inactive
- outcome [9]: inactive
- outcome [15]: inactive
- outcome [10]: inactive
- outcome [11]: inactive

Compound: COC(=O)CCCC(=O)OC
- outcome [1]: inactive
- outcome [2]: inactive
- outcome [5]: inactive
- outcome [13]: inactive
- outcome [6]: inactive
- outcome [7]: inactive
- AC50 [12]: 62.7 µM (active)
- outcome [11]: inactive

Compound: Cc1cc(SC2=C(O)C[C@@](CCc3ccc(N)cc3)(C(C)C)OC2=O)c(C(C)(C)C)cc1CO
- outcome [1]: inactive
- outcome [2]: inactive
- outcome [4]: inactive
- outcome [5]: inactive
- outcome [6]: inactive
- AC50 [14]: 0.738 µM (active)
- outcome [7]: inactive
- AC50 [12]: 16.4 µM (active)
- outcome [11]: inactive

Compound: CC1(C)C(=O)NC(=O)N1CO
- outcome [1]: inactive
- outcome [3]: inactive
- outcome [4]: inactive
- outcome [5]: inactive
- outcome [6]: inactive
- outcome [14]: inactive
- outcome [7]: inactive
- outcome [11]: inactive

Compound: COC(=O)CCC(=O)OC
- outcome [1]: inactive
- outcome [3]: inactive
- outcome [4]: inactive
- outcome [5]: inactive
- outcome [6]: inactive
- outcome [7]: inactive
- outcome [11]: inactive

Compound: CC(N)=O
- outcome [1]: inactive
- outcome [3]: inactive
- outcome [4]: inactive
- outcome [5]: inactive
- outcome [6]: inactive
- outcome [7]: inactive
- outcome [12]: inactive
- outcome [11]: inactive

Compound: CC(=O)CC(c1ccccc1)c1c(O)c2ccccc2oc1=O (configuration not stated)
- outcome [1]: inactive
- outcome [3]: inactive
- outcome [4]: inactive
- outcome [5]: inactive
- outcome [13]: inactive
- outcome [7]: inactive
- AC50 [12]: 39.6 µM (active)
- outcome [8]: inactive
- outcome [9]: inactive
- outcome [11]: inactive

Compound: O=C(O)CN(CC(=O)O)CC(=O)O
- outcome [1]: inactive
- outcome [3]: inactive
- outcome [4]: inactive
- outcome [5]: inactive
- outcome [6]: inactive
- outcome [7]: inactive
- outcome [12]: inactive
- outcome [8]: inactive
- AC50 [9]: 14.8 µM (active)
- AC50 [15]: 13 µM (active)
- outcome [10]: inactive
- outcome [11]: inactive

Compound: CCCCCCC(C=O)=Cc1ccccc1
- outcome [1]: inactive
- outcome [3]: inactive
- outcome [4]: inactive
- outcome [5]: inactive
- outcome [13]: inactive
- outcome [6]: inactive
- outcome [7]: inactive
- AC50 [12]: 13.9 µM (active)
- outcome [11]: inactive

Compound: C/C=C/C=C/C(=O)O
- outcome [1]: inactive
- outcome [3]: inactive
- outcome [4]: inactive
- outcome [5]: inactive
- outcome [6]: inactive
- AC50 [14]: 48.8 µM (active)
- outcome [7]: inactive
- outcome [11]: inactive

Compound: CO[C@@H]1COCC[C@@H]1N[C@@H]1CC[C@@](C(=O)N2CCc3ncc(C(F)(F)F)cc3C2)(C(C)C)C1
- outcome [1]: inactive
- outcome [3]: inactive
- outcome [4]: inactive
- outcome [5]: inactive
- outcome [6]: inactive
- outcome [7]: inactive
- outcome [11]: inactive

Compound: Cc1cc(Cc2ccc(N)c(C)c2)ccc1N
- outcome [1]: inactive
- outcome [3]: inactive
- outcome [4]: inactive
- outcome [5]: inactive
- outcome [6]: inactive
- AC50 [14]: 0.844 µM (active)
- outcome [7]: inactive
- AC50 [12]: 88.5 µM (active)
- outcome [8]: inactive
- outcome [9]: inactive
- outcome [15]: inactive
- outcome [10]: inactive
- outcome [11]: inactive

Compound: C=CCc1ccc(OC)c(OC)c1
- outcome [1]: inactive
- outcome [3]: inactive
- outcome [4]: inactive
- outcome [5]: inactive
- outcome [13]: inactive
- outcome [6]: inactive
- AC50 [10]: 0.102 µM (active)
- outcome [11]: inactive

Compound: O=C1O[C@H]([C@H](O)CO)C(O)=C1O
- outcome [1]: inactive
- outcome [3]: inactive
- outcome [4]: inactive
- outcome [5]: inactive
- outcome [13]: inactive
- outcome [6]: inactive
- AC50 [14]: 43.8 µM (active)
- outcome [7]: inactive
- outcome [12]: inactive
- outcome [11]: inactive

Compound: O=C(N[C@@H](c1ccccc1)[C@@H]1CCCCN1)c1cccc(C(F)(F)F)c1Cl
- outcome [1]: inactive
- outcome [3]: inactive
- outcome [4]: inactive
- outcome [13]: inactive
- outcome [6]: inactive
- outcome [7]: inactive
- AC50 [12]: 20.3 µM (active)
- AC50 [11]: 53.2 µM (active)
